# Results: PubChem BioAssay AID951 (NMMLSC, 2007)
# Out of some 190,000 compounds screened, about 140 (0.074%) were called active. The full list was thinned out, with actives kept by preference. Values without a mark were called inactive. No stated cut-off is given here; in the data, active means inhibition above about 40%.
# Molecular target: Bcl-2-like protein 10 (Homo sapiens) (UniProt Q9HD36)
# Assay: inhibitors of Bim-Bcl-B binding, primary screen, biochemical, multiplexed, human Bcl-2 family (AID 951);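 further: 0% = tracer peptide without compound and 100% = reference inhibitor peptide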
# Conditions: bead-based flow cytometry, Bim peptide-Bcl-B binding; at 10 µM; active compounds read high
# Bcl-2-like protein 10 (Homo sapiens), sequence (Q9HD36 whole entry, looked up): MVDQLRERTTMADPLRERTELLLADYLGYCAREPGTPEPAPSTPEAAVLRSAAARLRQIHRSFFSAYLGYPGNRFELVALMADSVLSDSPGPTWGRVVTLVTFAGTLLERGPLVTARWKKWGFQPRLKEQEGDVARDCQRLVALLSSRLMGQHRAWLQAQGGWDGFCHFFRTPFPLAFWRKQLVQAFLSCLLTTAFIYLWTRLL
row,SMILES,inhibition
1,Cc1cccc(C(=O)N2CCC(c3nc4ccccc4s3)CC2)c1,-2%
2,CNC(=O)C(=O)N/N=C/c1ccccn1,2%
3,C=CCn1c(SCC(N)=O)nnc1-c1cc2c(s1)CCC(CC)C2 (centres undefined),-12%
4,CC1CCc2sc(C(=O)N/N=C/C3CCCCC3)cc2C1 (centres undefined),-6%
5,O=C(NC1CCCCC1)C1CCCN(S(=O)(=O)c2ccc(Br)s2)C1 (centres undefined),-6%
6,CCc1nccn1S(=O)(=O)c1cccc([N+](=O)[O-])c1,-2%
7,O=[N+]([O-])c1ccc(N/N=C2/CCCCC2c2ccccn2)c([N+](=O)[O-])c1 (centres undefined),-11%
8,O=C(CC(NC(=O)c1ccccc1)c1ccccc1)Nc1ccc(F)c(F)c1 (centres undefined),-6%
9,O=C(C(Cl)Cl)N1CCN(c2ccccn2)CC1,-1%
10,CCC1(CC)NC(=O)N(Cc2nc3ccccc3s2)C1=O,-3%
11,CC(C)NC(=O)c1ccc(Cl)cc1Cl,-2%
12,COc1cc(NC(=O)c2ccc3c(c2)OCO3)ccc1NC(=O)c1cccs1,2%
13,CCN(CC)S(=O)(=O)c1ccc(N2CCCC2)c(NS(=O)(=O)c2cccs2)c1,-5%
14,CSCc1cc(N2CCOCC2)nc(SCc2ccc(Cl)cc2Cl)n1,-11%
15,Cc1cccc(NC(=S)N2CCCC(c3nc4ccccc4[nH]3)C2)c1 (centres undefined),-14%
16,Cn1ncc2c(NNC(=O)Cc3cccc4ccccc34)ncnc21,-3%
17,COc1ccc(Cl)cc1N(CC(=O)N1CCCCC1)S(C)(=O)=O,-5%
18,CCOc1cc(NC(=S)NCCCOC)c(OCC)cc1NC(=O)c1ccco1,-11%
19,Cc1cc(Cl)c(S(=O)(=O)NCCC(=O)O)cc1OCC(N)=O,-7%
20,CSCc1cc(N(C)C)nc(SCc2ccc(Cl)cc2Cl)n1,69% (active)
21,CCOc1cc(NC(=O)CCl)c(OCC)cc1NC(C)=O,-4%
22,S=c1nc(C23CC4CC(CC(C4)C2)C3)nc2sccn12,2%
23,Fc1ccccc1N=C1Nc2cccc3cccc1c23,-4%
24,C[C@@H]1CC[C@]2(O[C@@H](CCO)C[C@H](O)[C@H]2O)O1,-5%
25,C=CCNC(=O)c1ccccc1NC(=O)c1ccc(Cl)c(S(=O)(=O)Nc2cccc(C)c2C)c1,-5%

row,SMILES,inhibition
1,Cc1ccc(C2=NN(C(=O)CSc3nc(N)cc(N)n3)C(c3ccco3)C2)cc1 (centres undefined),-27%
2,O=C(N/N=C/c1cc2c(cc1Br)OCO2)C1COc2ccccc2O1 (centres undefined),1%
3,O=C(CSc1nncn1-c1cccnc1)N1CCOCC1,-6%
4,CCCN(CCC)c1c([N+](=O)[O-])c(=O)oc2ccccc12,32%
5,CC1CCCC(NC(=O)COC(=O)[C@@H]2CC(O)CN2S(=O)(=O)c2ccc3c(c2)OCCO3)C1C (some centres undefined),-1%
6,c1ccc2c(c1)CSc1sccc1C2=C1CCNCC1,-4%
7,CC(C)(C)NC(=O)COC(=O)c1cc(Cl)ccc1[N+](=O)[O-],0%
8,CC(NC(=O)COC(=O)c1ccc2c(c1)OCO2)c1ccccc1 (centres undefined),0%
9,O=C(Nn1cnc2ccccc2c1=O)c1ccc([N+](=O)[O-])cc1Cl,0%
10,O=C(CCc1ccccc1)Nc1ccc(NC(=O)C2CCCCC2)nc1,0%
11,COC(=O)c1onc(-c2c(OC)cc(OC)cc2OC)c1C(=O)OC,-1%
12,CC(NC(=O)c1cccc2ccccc12)c1ccc2c(c1)CCCC2 (centres undefined),6%
13,CS(=O)(=O)c1ccc2nc(NC(=O)c3ccc(Cl)nc3)sc2c1,-2%
14,COc1cccc(C2c3[nH]c4ccccc4c3CCN2Cc2cccc(C)n2)c1 (centres undefined),-3%
15,O=C(CSC1CC(=O)N(CCc2ccccc2)C1=O)Nc1ccc(Cl)cc1 (centres undefined),-5%
16,CC(C)(C)C(=O)NC(NC(=S)Nc1ccc(S(N)(=O)=O)cc1)C(Cl)(Cl)Cl (centres undefined),49% (active)
17,COC(=O)c1ccc(C(NC(=O)OCc2ccccc2)/C(C)=C/[C@@H](C)C(=O)NCc2ccc(OC)c(OC)c2)cc1 (some centres undefined),-7%
18,COc1ccccc1N1CCN(CC(=O)NC(=O)NCc2ccco2)CC1,-9%
19,COC(=O)c1sc2[nH]c(=S)n(N)c(=O)c2c1C,-22%
20,CCSC1=NCCN1C(=O)c1ccc(S(=O)(=O)N(CC)CC)cc1,-5%
21,CC(O)C(NS(=O)(=O)c1ccc(Cl)cc1)C(=O)OCc1cc([N+](=O)[O-])cc2c1OCOC2 (centres undefined),0%
22,CC(=O)c1ccccc1NC(=O)CC1(CC(=O)O)CCCCC1,-1%
23,CCOc1ccccc1/C=N/NC(=O)CNC(=O)COc1ccccc1,74% (active)
24,Cc1c(Br)c([N+](=O)[O-])nn1CC(=O)Nc1sc2c(c1C(=O)OC(C)C)CCC(C)C2 (centres undefined),2%
25,COc1ccccc1C1CC(=O)n2c(nc(-c3ccccc3)c2-c2ccccc2)S1 (centres undefined),-4%

row,SMILES,inhibition
1,O=C(COC(=O)CNC(=O)c1ccccc1F)NCC(F)(F)F,-5%
2,O=C(O)/C=C/c1ccc(S(=O)(=O)N2CCCCCC2)cc1,0%
3,Cc1cc(C)n(-c2ccc3nncn3n2)n1,2%
4,O=C(COC(=O)Cc1ccc(Br)cc1)Nc1c(F)c(F)c(F)c(F)c1F,-7%
5,CS(=O)(=O)Nc1cccc(-c2cn3ccccc3n2)c1,-2%
6,Cn1c(-c2sccc2OCc2cccc(C(F)(F)F)c2)n[nH]c1=S,-24%
7,CC1(C)CC(N(Cc2ccccc2)C(=O)Cc2ccccc2)CCO1 (centres undefined),-3%
8,CN1CCN(CCNC(=O)Nc2ccc([N+](=O)[O-])cc2)CC1,-5%
9,NS(=O)(=O)c1ccc(NC(=S)Nc2ccc(Br)c(Cl)c2)cc1,-9%
10,OCCNCCOc1ccc(Cl)c(Cl)c1,-5%
11,C=CCn1c(CCNC(=O)c2ccccc2F)nnc1SCC(=O)Nc1ccc(OC)cc1,0%
12,O=C(NNC(=O)c1ccc(Cl)cc1Cl)c1cccs1,-1%
13,CN(C)c1ccc(C(=S)N2CCN(C(=S)Nc3ccc(Cl)cc3)CC2)cc1,-6%
14,N=C1C(c2nc3ccccc3[nH]2)=C(O)CN1NC(=O)c1c[nH]c2ccccc12,-2%
15,O=C(CCC1CCCN(Cc2ccc(O)c(Cl)c2)C1)NCc1ccccc1F (centres undefined),-1%
16,CSc1ccc(/C=N/N2CCN(Cc3ccccc3Cl)CC2)cc1,-8%
17,COc1ccc2c(c1)CC[C@@H]1[C@@H]2CC[C@]2(C)C(=O)CC[C@@H]12,-3%
18,N/C(=N/O)c1cccn1Cc1ccccc1[N+](=O)[O-],-4%
19,CSCCC(NC(=O)COc1ccccc1)C(=O)Nc1ccc(C)cc1 (centres undefined),-6%
20,COc1ccc(C(=O)Nc2sc(C)c(C)c2CN2CCOCC2)cc1,-7%
21,CCC(C(=O)OCC(=O)Nc1c(Cl)cc(Cl)cc1Cl)c1ccccc1 (centres undefined),-7%
22,Cc1ccc2nc(Nc3ncc4c(n3)CC(C)(C)CC4=O)nc(C)c2c1,-1%
23,OCCC1CN(Cc2cccn2-c2nccs2)CCN1CCc1ccccc1 (centres undefined),-1%
24,CN(C)C(=O)N1CCNCC1,0%
25,N#Cc1ccccc1NC(=O)COc1c(Br)cc(Br)c2cccnc12,-7%

row,SMILES,inhibition
1,Cn1c(SCC(=O)NC2CCCCC2)nnc1-c1ccc(N)cc1,-4%
2,COc1ccc(-c2nn(-c3ccccc3)cc2/C=C\C(=O)N2CCOCC2)cc1[N+](=O)[O-],-1%
3,CCN(C(=O)CSc1nc2ccccc2n1CC)C1CCS(=O)(=O)C1 (centres undefined),-1%
4,COc1ccc(C2CC(c3ccccc3)=NN2C(=O)COC(=O)COc2ccccc2)cc1 (centres undefined),-5%
5,Cc1nc(CC(=O)NNS(=O)(=O)c2ccc(F)c(Cl)c2)cs1,1%
6,CCN(CC)CCNC(=O)c1ccc(NS(=O)(=O)c2ccc3c(c2)OCCO3)cc1,0%
7,O=C(CCC(=O)c1cccs1)NC1CCCCCC1,-1%
8,Cc1ccc(S(=O)(=O)N2CCOCC2)cc1C(=O)OC1CCCCC1=O (centres undefined),-7%
9,COC(C(=O)NCc1ccccc1C)c1ccccc1 (centres undefined),-11%
10,O=C(NC(=S)NC1CCSC1=O)c1ccccc1F (centres undefined),-3%
11,CN(C)N(C)C(=O)C(O)(c1ccccc1)c1ccccc1,-2%
12,COc1cccc(-c2ccc(C#N)c(SCC(=O)NCCc3ccc(Cl)cc3)n2)c1,-12%
13,Cc1cc(Cl)c(S(=O)(=O)NCC2CCCO2)cc1OCC(N)=O (centres undefined),80% (active)
14,CC(=O)NS(=O)(=O)c1ccc(NC(=O)C2C3C=CC(C3)C2C(=O)O)cc1 (centres undefined),-5%
15,O=C(NNC(=S)NCCCN1CCOCC1)c1ccncc1,-2%
16,O=C(O)c1ccc(NS(=O)(=O)c2ccc3c(c2)C(=O)c2cc(S(=O)(=O)Nc4ccc(C(=O)O)cc4)ccc2-3)cc1,-6%
17,COc1cc(C2/C(=C(\O)c3ccc4c(c3)CC(C)O4)C(=O)C(=O)N2Cc2ccco2)ccc1O (centres undefined),1%
18,O=C(CC1SCCNC1=O)Nc1ccc(Cl)c(Cl)c1 (centres undefined),-1%
19,O=C(CC1NCCc2ccccc21)Nc1cccc(Cl)c1 (centres undefined),-1%
20,O=C(CNC(c1ccccc1)c1ccccc1)Nc1ccc(F)cc1,-8%
21,Cc1ccc(CC2CC(=O)N(c3nc(C)cc(C)n3)C2=O)cc1 (centres undefined),-1%
22,CCNC(=O)CC1C(=O)N(c2ccc(F)cc2)C(=O)N1Cc1cccs1 (centres undefined),-6%
23,CC(C)(C)NC(=O)NC(=O)CN1CCC(Cc2ccccc2)CC1,-1%
24,COc1cc(C(=O)N[C@@H](C)C(=O)NCc2ccco2)cc(OC)c1OC,1%
